# Screens (PubChem)
# Most compounds without a hit are left out; they make up all but 1.4% or so of the library.
# PTAP TSG101 blk = blocks PTAP/TSG101 interaction to inhibit HIV-1 budding; Potency, µM (series often up to 115 µM), for the others: top-dose activity change, negative = inhibition, usual class: inhibitors; 340,000 tested, under 10 active; Fluorescence polarization, FITC-PTAP peptide / Tsg101 binding; active = well fitted inhibition curve with a large enough effect in the main read-out, with a control signal flat, not every such curve was filed as active; inconclusive = small, poorly fitted or top-dose-only effect, or effect the other way, or a change in a side signal; inactive = no such curve, though single readings can be large or run the other way; also: potency is read from the fitted curve at half-maximal effect; % of control where 0% means no effect
# Target sequence (Q99816 whole entry, looked up): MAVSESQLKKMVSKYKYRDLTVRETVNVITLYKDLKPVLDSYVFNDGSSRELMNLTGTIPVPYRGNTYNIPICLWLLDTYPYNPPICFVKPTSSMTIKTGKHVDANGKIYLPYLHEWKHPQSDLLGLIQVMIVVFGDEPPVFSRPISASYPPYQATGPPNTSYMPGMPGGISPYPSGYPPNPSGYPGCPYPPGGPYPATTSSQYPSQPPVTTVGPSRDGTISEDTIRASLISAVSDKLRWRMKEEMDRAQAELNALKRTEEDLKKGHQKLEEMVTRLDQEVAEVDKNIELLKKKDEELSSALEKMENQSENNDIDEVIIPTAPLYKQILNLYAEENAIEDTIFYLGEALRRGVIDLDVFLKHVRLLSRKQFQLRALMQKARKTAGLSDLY
#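 Tsg101 binding domain (10 uM final) was mixed with compound and a FITC-labeled PTAP peptide (50 nM final) in HEPES pH 7.5 buffer with NaCl, Tween 20, EDTA and TCEP; fluorescence polarization was read after 20 min at r.t.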
# Akt phos inh = blocks phosphorylation of Akt. Neuro2A IGF-stimulated pAkt S473 HTRF, 20 min; hits give low values. activity change, % for hits at 50 µM. 360,000 compounds, 0.32% hits; in the data active = activity change below about -80%; inconclusive = mostly about -51% to -80%; also: % is scaled to controls: 0 for no effect and ±100 for the full control effect
#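 Neuro2A cells (4,500/well, DMEM with 0.5% FBS) were treated with compound at a single 50 µM final concentration, stimulated with 6 nM IGF for 20 min at 37 °C, and lysed. Phospho-Akt Ser473 was read by HTRF as 665/615 ratio ×10^4.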
# ASM inhibitor = blocks human secretory acid sphingomyelinase. P17405. placental ASM, HMU-PC fluorogenic substrate, 60 min. Potency, µM (doses to about 57.5 µM), inactives show at the top dose activity change, negative = inhibition, hits mostly inhibitors. 340,000 compounds, 0.006% hits; also: potency is read from the fitted curve at half-maximal effect
#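 HMU-PC0 cleavage (9 uM final) by human placental ASM, 60 min at 37 °C following 10 min compound exposure at RT; stopped at pH 10, fluorescence Ex 386/Em 447 nm.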
# 12-LOX inh = ALOX12 (human) lipoxygenase inhibition; AID 1671190; Potency, µM (highest dose often 108 µM), inactives show top-dose activity change, negative = inhibition, hits mostly inhibitors; P18054; purified 12hLO, xylenol orange hydroperoxide absorbance; 580,000 compounds, 1.1% hits; also: potency is read from the fitted curve at half-maximal effect; % is scaled to controls: 0 for no effect and ±100 for the full control effect
#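 Purified human 12hLO at 150 nM in 25 mM Hepes, 0.01% Triton X-100, pH 7.0, preincubated 15 min at room temperature with compound. Reaction started with 40 uM arachidonic acid, 30 min at room temperature. Hydroperoxide measured by Fe-xylenol orange, 573/405 nm absorbance ratio.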
# Vif-A3G inh = inhibitors of Vif-APOBEC3G interaction; Q9HC16; HeLa A3G-eYFP + Vif (tagged APOBEC3G with the HIV-1 protein that degrades it), YFP fluorescence, overnight; Potency, µM (titrated, usually from 46.1 µM), inactives show at the highest dose activity, negative = active, hits mostly inhibitors; AID 602310; 410,000 compounds, 0.076% hits; also: potency is read from the fitted curve at half-maximal effect; % is scaled to controls: 0 for no effect and ±100 for the full control effect; nearly all actives have a fitted effect of over 60% in size
#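 Read-out is eYFP fluorescence (Ex 488/Em 500-530) from Vif-expressing HeLa A3G-eYFP cells; more signal means A3G escaped Vif-mediated degradation. Cells plated overnight, compound pinned in, incubated overnight at 37 deg C.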
# Vif-A3F inh = blocks the Vif interaction with APOBEC3F; HeLa A3F-eYFP + Vif (tagged APOBEC3F with the HIV-1 protein that degrades it), YFP fluorescence increase; Potency, µM (highest dose often 46.1 µM), for the others: top-dose activity, negative = active; 390,000 compounds, 0.2% hits; AID 602313; also: potency is read from the fitted curve at half-maximal effect; % of control where 0% means no effect; nearly all actives have a fitted effect of over 65% in size
#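 HeLa cells stably expressing Vif plus C-terminally eYFP-tagged A3F were seeded, incubated overnight at 37 deg C, dosed with compound, incubated overnight again at 37 deg C. Yellow fluorescence (Ex 488/Em 500-530) reported blocked Vif-mediated A3F-eYFP degradation.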
# The depositor's hits bear a star; i = inactive; ? = inconclusive; . = no result shown; [ ] = remark or other dose. Unless noted, calls follow the shape of the dose curve; as a rule, active = well fitted curve in the direction sought with a large enough effect; inconclusive = small, poorly fitted or top-dose-only effect, or another doubt; inactive = no such curve, though single readings can be large; an effect the other way counts as inactive or inconclusive.
SMILES,PTAP TSG101 blk,Akt phos inh,ASM inhibitor,12-LOX inh,Vif-A3G inh,Vif-A3F inh
C=CCn1c(O)c(Cc2ccc(OCC)cc2)c(=O)[nH]c1=O,-6%,i,-4%,-10%,5%,-3%
Nc1c(Br)cc2c3c(cccc13)-c1ccccc1-2,-17%,i,-22%,-29%,?,11µM*
CN(C)C(CSS(=O)(=O)c1ccccc1)CSS(=O)(=O)c1ccccc1,.,.,.,0.71µM*,.,.
COc1ccc(CCNCc2ccc(Cl)cc2)cc1,.,.,.,14µM*,.,.
Cc1cc(Br)ccc1N1C(=O)CC(=O)NC1=O,-2%,i,-2%,45µM*,-7%,0%
COC1=CC=C2[C@H]3Cc4ccc(OC)c5c4[C@@]2(CCN3C)[C@H]1O5,0%,i,-6%,59%,1%,-12%
Cc1ccc(N2C(=O)NC(=O)/C(=C\c3cc(C)n(-c4sc5c(c4C#N)CCCC5)c3C)C2=O)cc1,-9%,i,?,35µM*,-3%,2%
O=C1NC(=O)N(c2cccc(Cl)c2)C(=O)/C1=C\c1ccc(Sc2nc3ccccc3[nH]2)o1,-2%,i,-11%,10µM*,-9%,?
CCN(CC)c1ccc(/C=C/[N+](=O)[O-])cc1,6%,i,?,?,?,25µM*
CSc1cccc(NC(=O)NC[C@H]2C[C@@H]3CCN2C[C@@H]3CN2CCSCC2)c1,.,.,.,32%[176 µM],.,.
Fc1ccccc1CNCCc1ccc2c(c1)OCO2,-3%,i,2%,?,9%,-23%
COc1cccc(C(=O)C2CCCN(Cc3cccc(C)n3)C2)c1 (centres undefined),-1%,i,6%,-5%,2%,?
Cc1cccc(-n2c(O)c(C=Nc3ccc(Br)cn3)c(=O)[nH]c2=O)c1,-5%,i,8%,?,-3%,5%
Cn1nc(-c2ccc3ccccc3c2)cc1[C@H]1CN2CC[C@H]1C[C@@H]2CNS(=O)(=O)c1cccs1,.,.,.,55%,.,.
O=C(c1cccs1)N1[C@H]2CC[C@@H]1c1cnc(-c3ccc(F)cc3)nc1C2,.,.,.,30%,.,.
COc1cccc(CN2CCN(C(=O)COc3ccc4ccccc4c3)CC2)c1,-3%,i,0%,1%,-1%,-7%
CCCc1c(C)nc(N2CCN(CC)CC2)[nH]c1=O,.,.,.,-11%,.,.
O=c1[nH]c(=S)n(CCC2=CCCCC2)c(O)c1/C=N/Nc1ccccc1,7%,i,-10%,35µM*,-6%,2%
Cc1ccc(/C=C2\C(=O)NC(=S)N(c3ccccc3F)C2=O)s1,-4%,i,3%,40µM*,?,-18%
Fc1ccc(CNC2CN3CCC2CC3)cc1 (centres undefined),-1%,i,4%,-14%,2%,2%
Clc1ccc(N2CCN(Cc3ccccc3Cl)CC2)cc1,1%,i,0%,?,-2%,3%
CCN(CC)c1ccc(/C=C2\C(=O)NC(=S)N(c3ccc(OC)cc3OC)C2=O)o1,?,i,-1%,.,-30%,11µM*
Cc1ccc(N2C(=O)/C(=C/N3CCN(C(=O)c4ccco4)CC3)C(=O)NC2=S)cc1C,-5%,i,0%,40µM*,-1%,.
CCc1ccc(NC(=O)CN2C(=O)CN=C(c3ccc(OC)cc3)c3c2sc2c3CCC2)cc1,.,.,.,-9%,.,.
CCOC(=O)C1=C(NC(=S)NC(=O)c2ccccc2)c2ccccc2CC12CCCC2,-4%,i,0%,20µM*,0%,-11%
COc1cccc(N2C(=O)/C(=C/c3ccc(C)o3)C(=O)NC2=S)c1,1%,i,-7%,10µM*,0%,-24%
Cn1cccc1CN1CCCC2(CC(c3cccnc3)=NO2)C1 (centres undefined),.,.,.,3%[6.33 µM],.,.
Cn1cccc1/C=C1\C(=O)NC(=O)N(Cc2ccccc2Cl)C1=O,-2%,i,-2%,?,-24%,11µM*
Cc1ccc(/C=C2\C(=O)NC(=S)N(c3ccc(F)cc3)C2=O)s1,1%,i,4%,?,?,15%
